Assay outcomes as filed in PubChem.
M1 PAM: human M1 muscarinic receptor positive allosteric modulators, primary screen, CHO-K1 cells, Fluo-8 calcium fluorescence, 1536-well; Muscarinic acetylcholine receptor M1 (Homo sapiens), P11229; CHO-K1 hM1, ACh EC20; 0% = ACh EC20, 100% = maximal ACh; activation, % at 3 µM; 0.088% of 360,000 active; in the data active = activation above about 19%, passing the limit was not always enough
Target sequence (P11229 whole entry, looked up): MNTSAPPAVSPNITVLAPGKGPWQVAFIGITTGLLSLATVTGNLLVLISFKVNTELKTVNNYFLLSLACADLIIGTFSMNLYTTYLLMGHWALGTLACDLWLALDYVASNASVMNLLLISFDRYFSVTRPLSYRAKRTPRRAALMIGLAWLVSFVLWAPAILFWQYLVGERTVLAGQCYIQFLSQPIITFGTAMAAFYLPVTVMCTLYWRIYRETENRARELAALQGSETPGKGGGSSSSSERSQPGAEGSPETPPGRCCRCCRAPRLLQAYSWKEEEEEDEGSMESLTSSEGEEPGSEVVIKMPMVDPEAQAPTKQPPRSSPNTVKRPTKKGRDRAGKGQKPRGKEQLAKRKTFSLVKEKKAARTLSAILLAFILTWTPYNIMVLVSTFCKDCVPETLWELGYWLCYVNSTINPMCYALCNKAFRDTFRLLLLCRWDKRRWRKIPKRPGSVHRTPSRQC
M1 PAM parental: nonselective calcium activators in parental CHO-K1 cells, primary screen, counter-screen for M1 PAM project, cell-based, Fluo-8 calcium fluorescence, full deck, 1536-well | activation, % at 3 µM | 0.02% of 360,000 active | ATP EC20; 0% at ATP EC20, 100% at ATP max;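 active = activation above the run cutoff, the mean activation of all test compounds plus 3 SD, cut at about 40% in these data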;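 note: peak over basal fluorescence ratio in a 140 s read after ATP addition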
M1 ag: human M1 muscarinic receptor agonists, primary screen, Fluo-8 calcium fluorescence, CHO-K1 cells, HTS. Muscarinic acetylcholine receptor M1 (Homo sapiens), P11229. CHO-K1 hM1, agonist mode; 0% DMSO, 100% acetylcholine EC100. activation, % at 3 µM. 0.33% of 360,000 active;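 active = activation above the run's mean compound activation plus 3 SD, cut at about 16% in these data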;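 note: peak over basal fluorescence ratio within a 140 s kinetic read after compound addition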
CHRM1 antagonist: human M1 muscarinic receptor antagonists, primary screen, CHO-K1 cells, Fluo-8 calcium fluorescence, 1536-well; Muscarinic acetylcholine receptor M1 (Homo sapiens), P11229; CHO-K1 hM1, ACh EC80 antagonist; inhibition, % at 3 µM; 1.3% of 360,000 active; AID 588852, 2011;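 active = percent inhibition above its own plate's cutoff, namely the mean of that plate's compound wells plus 3 SD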;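 note: peak over basal fluorescence ratio during 140 s after agonist addition; 0% = ACh EC80 plus DMSO and 100% = DMSO alone without agonist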
CHO-K1 Ca antag: counter-screen for M1 antagonists: effect in parental CHO-K1 cells; ATP-induced calcium, Fluo-8 fluorescence; inhibition, % at 3 µM; 0.6% of 360,000 active; AID 602250;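 active = inhibition above a per-plate cutoff, the plate's mean sample inhibition plus 3 SD, cut at about 24% in these data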;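 note: 0% = DMSO plus EC80 ATP and 100% = DMSO alone without ATP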
M1 ag parental: counter-screen for M1 agonists: effect in parental CHO-K1 cells. activation, % at 3 µM. 0.48% of 360,000 active. Fluo-8 calcium fluorescence; scaled to maximal ATP response, vehicle zero. AID 602248, 2012; in the data active = activation above about 15%;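 note: untransfected CHO-K1 host cells lacking M1 receptor as counterscreen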
Starred values were filed as active, the others as inactive; · = no result shown. In the library only some 2.3% were active in any assay of this set; here they are far more common.

SMILES | M1 PAM | M1 PAM parental | M1 ag | CHRM1 antagonist | CHO-K1 Ca antag | M1 ag parental
CS(=O)(=O)c1ccc(Cl)c(NC(=O)CSc2nnc3n2CCCCC3)c1 | 1.6 | 14.8 | -5.4 | -1.6 | -1.2 | 0.5
CCN(CC(=O)NCc1cccs1)C(=O)c1cc(Br)ccc1O | 5.5 | 5.7 | -1.9 | -1.9 | 8.2 | 6.0
C[C@@H]1CN([C@H](C)CO)C(=O)CCCn2nncc2CO[C@H]1CN(C)CC1CC1 | -2.1 | 5.8 | -8.8 | 9.8 | 17.9 | 0.2
COc1ccc(C(=O)OC2C(OC)OCC(O)C2O)cc1 (stereo not drawn) | 3.7 | 0.3 | 2.4 | -7.1 | -6.8 | 1.0
CC(C)NCc1cc(Br)ccc1OCc1ccccc1 | -16.9 | 16.4 | 34.4* | 29.1 | -7.6 | 2.6
C/C(=N\OCC(=O)Nc1nc2ccccc2s1)c1ccccc1 | 6.0 | 23.9 | -2.5 | -6.3 | -13.6 | 1.2
CCOC(=O)CC1C(=O)NCCN1C(=O)c1ccc(Cl)c(Cl)c1 (stereo not drawn) | 1.9 | 73.8* | -4.0 | -2.9 | -13.8 | 4.1
COC(=O)c1ccc(NC(=S)NC2CC3CCC2C3)cc1 (stereo not drawn) | -5.8 | 10.8 | -3.6 | 17.4 | 12.6 | 16.5*
CCC(C)(C#CCN1CCCCC1)OCCC#N (stereo not drawn) | -25.8 | 11.2 | -12.2 | 69.0* | -2.3 | 0.4
CCC(=O)N1CCN(c2ccc(NC(=O)COc3ccc(CC)cc3)cc2)CC1 | -4.0 | -3.6 | -4.6 | 9.0 | 15.6 | 3.3
Cc1n[nH]c(C)c1N1C(=O)c2cccc3c(N4CCCCCC4)ccc(c23)C1=O | -20.2 | -2.8 | 93.0* | 62.9* | 55.4* | 83.5*
Cn1c(CCN2CCN(c3ccccn3)CC2)nc2cc(NS(=O)(=O)c3ccccc3)ccc21 | -22.9 | 0.8 | 0.2 | 69.3* | -2.3 | 9.1
CCCCn1c(CN2CCN(C)CC2)nc2ccccc21 | -26.4 | 20.8 | -7.2 | 31.0* | -5.3 | 0.1
Cc1ccc2sc(NC(=O)CN3C(=O)CCC3=O)nc2c1C | 6.1 | -5.6 | 0.3 | 0.4 | 29.0* | 0.6
CCOC(=O)C1(CCc2ccccc2)CCN(C(=O)C2CCOCC2)CC1 | -12.9 | -16.8 | -6.3 | 15.0 | 25.0* | -0.4
O=C(NC1CCCC1)c1cc(-c2ccc(Cl)cc2)on1 | -13.0 | -12.2 | -4.3 | 25.9* | 0.5 | 1.1
CCC(C)NC(=S)NNC(=O)c1ccncc1 (stereo not drawn) | 20.5 | -13.5 | 0.5 | -9.8 | 26.5* | -0.6
CCSc1nnc(-c2ccncc2)o1 | 4.5 | 8.4 | -2.5 | -5.7 | -4.2 | 0.1
CCOC(=O)c1[nH]c2c(c1C)C(=O)CC(c1ccc(F)cc1)C2 (stereo not drawn) | 0.5 | -12.5 | 3.6 | -3.4 | 34.3* | 1.2
CCSc1nsc(NC(=O)Nc2ccc(F)cc2F)n1 | -6.5 | -6.0 | 2.4 | 12.8 | 19.7 | 8.8
NC(=O)Cc1ccc(C(=O)c2ccccc2F)s1 | -8.7 | -9.2 | -2.5 | 3.0 | 25.3* | 0.1
CC(Oc1ccc(Br)cc1)C(=O)Nc1ccc(S(=O)(=O)NC2=NCCCCC2)cc1 (stereo not drawn) | -8.2 | -12.2 | 28.8* | 17.5 | -3.5 | 23.2*
CCN(CC)S(=O)(=O)c1ccc(N2Cc3ccccc3C2=N)cc1 | -9.3 | 8.2 | -3.4 | 29.9* | -1.7 | 4.9
CC(C)CNC(=O)C(=O)Nc1cc2c3c(c1)C(C)C(=O)N3CCC2 (stereo not drawn) | 9.1 | 2.6 | -2.3 | -12.0 | -4.2 | 1.4
CCCC(=O)N1CCCC1(C)C(=O)Nc1ccc2c(c1)CCN2C(C)=O (stereo not drawn) | 6.2 | -20.9 | -1.6 | -9.5 | 11.8 | -0.5
SMILES | M1 PAM | M1 PAM parental | M1 ag | CHRM1 antagonist | CHO-K1 Ca antag | M1 ag parental
COC(=O)c1ccc2nc(-c3ccc(C)cc3)c(CC3CCCCC3)n2c1 | -3.2 | 18.9 | 2.2 | -11.5 | -17.2 | 1.4
CN(C(=O)COC(=O)c1c[nH]c2ccccc12)c1ccccc1 | 12.2 | 14.9 | 3.4 | -23.8 | -9.0 | 2.1
CCOc1cccc(/C=C(/C#N)c2nc3ccccc3[nH]2)c1OCC(=O)O | 4.2 | 13.9 | -0.7 | -10.7 | -3.5 | 1.0
CCOC(=O)c1cn(Cc2ccccc2)c(C(=O)OC(C)(C)C)c1O | -20.5 | -18.5 | 15.5 | 17.3 | 0.2 | 44.1*
O=c1c2cc(Br)ccc2nc2n1CCCCC2 | -19.5 | -24.4 | -3.9 | 85.9* | -4.2 | 0.3
CN(C)CCCN(Cc1ccccc1)C(=S)Nc1cccc(C(F)(F)F)c1 | -4.6 | 3.5 | -5.9 | 6.8 | 4.1 | 1.7
CCN(CC)Cc1cc(Oc2ccc(O)c(CN(CC)CC)c2)ccc1O | -19.1 | -8.9 | -13.0 | 34.6* | 22.6 | 0.0
CN(CC(=O)Nc1ccc(F)cc1)C(=O)COC(=O)c1cc(S(=O)(=O)N(C)C)ccc1N1CCCC1 | 5.1 | 18.9 | -4.4 | -8.5 | -16.2 | 2.7
CC(=O)c1c(C)oc2ccc(N(C(C)=O)S(=O)(=O)c3cccc4cccnc34)cc12 | -24.6 | -9.2 | 1.6 | 60.0* | -0.2 | 11.8
Cc1c(OCC(=O)N2CCN(c3ccccc3)CC2)ccc2c3c(c(=O)oc12)CCCC3 | 7.4 | 7.6 | -1.8 | -6.6 | 25.1* | 1.8
Cc1c(C(=O)NNC(=O)c2ccccc2O)oc2ccccc12 | -0.1 | -14.4 | -1.0 | -1.7 | 26.4* | -0.4
O=C(Nc1ccccc1C(=O)N1CCCC1)c1ccccc1 | 5.1 | -14.3 | 16.1* | 16.1 | 15.3 | 0.3
CC(=O)OC[C@H]1O[C@@H](Oc2cc3ccc(=O)oc3cc2OC(C)=O)[C@H](OC(C)=O)[C@@H](OC(C)=O)[C@@H]1OC(C)=O | -4.4 | 11.1 | -2.7 | 2.0 | -8.0 | 2.8
O=C(CSc1nnc(NC(=O)c2c(F)cccc2Cl)s1)Nc1ccccc1F | 5.2 | 5.9 | 0.9 | -8.3 | -5.7 | 1.6
CCC(=O)c1ccc2c(c1)N(CCCN(C)C)c1ccccc1S2 | -25.2 | 5.7 | -5.5 | 94.4* | -0.7 | 1.4
